Laboratory results reported in the supplement of paper PMC6555819.

Columns and labels:
Experiment in all cases: PBM binding z-score (relative to random genomic background probes); higher = stronger binding; sequences stand for … in GC…GCGATTGACAGCGTAGAATGAAGG
[1] = test system: FXR:RXRa (NR concentration 270 nM, RXRa partner concentration 90 nM)
Method in brief: (§1)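 Custom Agilent 4×180K protein-binding microarrays carried double-stranded probes. Their 34-nt variable regions held direct-repeat seeds, single-nucleotide variants, half-site ablations and random human genomic background sequences. Arrays were incubated 1 h with ligand-free nuclear receptor dimers in PBS pH 7.4, 2% milk, 0.02% Triton X-100, 1 mM DTT, 0.2 mg/mL BSA and 0.4 mg/ml salmon testes DNA. Antibodies against each partner (one per run) detected binding, and scanned fluorescence was regression-normalized. Binding z-scores use random background probes as reference.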

[2] = test system: LXRa:RXRa (NR concentration 270 nM, RXRa partner concentration 90 nM)
Method in brief: as §1

[3] = test system: LXRa homodimer (NR concentration 270 nM)
Method in brief: as §1

[4] = test system: LXRb:RXRa (NR concentration 270 nM, RXRa partner concentration 90 nM)
Method in brief: as §1

[5] = test system: LXRb homodimer (NR concentration 270 nM)
Method in brief: as §1

[6] = test system: PPARa:RXRa (NR concentration 270 nM, RXRa partner concentration 90 nM)
Method in brief: as §1

[7] = test system: PPARg:RXRa (NR concentration 180 nM, RXRa partner concentration 90 nM)
Method in brief: as §1

[8] = test system: PPARg:RXRa 270nM:90nM, anti-RXR (NR concentration 270 nM, RXRa partner concentration 90 nM)
Method in brief: as §1

[9] = test system: PPARg:RXRa 30nM:10nM, anti-RXR (NR concentration 30 nM, RXRa partner concentration 10 nM)
Method in brief: as §1

[10] = test system: PPARg:RXRa 90nM:30nM, anti-RXR (NR concentration 90 nM, RXRa partner concentration 30 nM)
Method in brief: as §1

Sequence | PBM binding z-score [1] | PBM binding z-score [2] | PBM binding z-score [3] | PBM binding z-score [4] | PBM binding z-score [5] | PBM binding z-score [6] | PBM binding z-score [7] | PBM binding z-score [8] | PBM binding z-score [9] | PBM binding z-score [10]
TGAATGAGATTAAAGATCAGGGAACGTGGCGTCG | -0.229 | -0.065 | -0.329 | -0.322 | -0.389 | 0.409 | 1.02 | 2.19 | 1.3 | 1.91
CGTCCAAGGCCATAGGAGGTCAGTGAAGACAGAT | 2.46 | 3.14 | 0.814 | 1.69 | -0.756 | 2.21 | 0.688 | 0.571 | -0.185 | 0.133
ATACAAAGGTGATCGTGAGGTCGTTGATACTAAC | 2.64 | 2.6 | 0.941 | 1.91 | 0.00532 | 2.76 | 1.87 | 1.95 | 0.554 | 1.27
CGAACTAGGTCAGAACAGGACAGTGAAGGATGAT | 1.69 | 0.689 | -0.0376 | 0.189 | -0.174 | 2.78 | 4.94 | 4.45 | 1.53 | 3.44
AATACACGGTCACTAGGCCAGAGTAGGTACGAAT | 0.614 | 1.45 | 1.32 | 0.203 | 0.449 | 0.827 | 2.67 | 1.74 | 0.885 | 1.15
AGAACGAGGGCAATGACTTGATAGCACGGGTGGC | 0.827 | 0.481 | -0.243 | -0.0938 | -0.458 | 1.43 | 1.71 | 0.813 | 0.00433 | 0.55
AGAATGAGGTTATTAAGATCAGTGAATTGCGGTC | 1.66 | 1.74 | 0.236 | 1.27 | 0.0793 | 2.7 | 1.43 | 1.81 | 0.385 | 0.958
GCATATAGTTAATACAAGGTGAAAGTCCGATTGT | 0.799 | 0.553 | 0.623 | 0.44 | -0.202 | 0.488 | 0.801 | 0.639 | 0.496 | 0.653
GGAACGAGGGCAAGTTCATAGCAGAGTTTGATGG | 2.59 | 1.97 | 0.721 | 1.46 | -0.0122 | 2.95 | 2.11 | 2.35 | 0.471 | 1.57
CAATCTAGGTCAAGGTCAAAGTCGGTTTGTGCCA | 6.74 | 5.74 | 4.27 | 4.52 | 1.81 | 6.18 | 9.73 | 8.06 | 6.64 | 8.19
TCATATAGGTAAATGCTAGGTGATAGTCCGATCT | 0.869 | 0.734 | -0.164 | 0.564 | -0.125 | 1.2 | 1.13 | 2.24 | 3.56 | 2.87
CGAACTAGGTCACAACAGGACAGTGAAGGATGAT | 3.29 | 4.76 | 0.422 | 2.17 | 0.119 | 4.65 | 7.81 | 6.57 | 3.9 | 6.22
CCAGACAGGTTAAAGGTAACTCAGTCTGGTACGC | 1.95 | 1.84 | 0.195 | 1.63 | -0.137 | 3.7 | 4.55 | 4.78 | 3.23 | 5.29
CGTCCAAGGTCAAAGGTCAGTGTAGAGATGACGG | 8.42 | 7.04 | 3.99 | 6.49 | 1.91 | 7.25 | 10.7 | 9.05 | 7.79 | 9.69
CATACAGGGTCAGCTAGGCCAGACTAGGGACGGC | 4.02 | 2.77 | -0.135 | 1.97 | 0.282 | 4.06 | 3.31 | 2.8 | 0.502 | 1.8
CCTATTAGTTGACCATAAGGGCAACAGAAGCTCG | 0.832 | 0.536 | 0.381 | 0.601 | 0.473 | 0.814 | 0.639 | 0.432 | 0.111 | 0.284
ATACCAAGGTAATCGTGAGGTCGTTGATACTAAC | 1.31 | 1.48 | 0.673 | 1.29 | 0.295 | 1.38 | 0.484 | 0.308 | -0.0613 | 0.22
CCTACTGGGCCATTCAGATGTCATTGATCATATG | -0.368 | -0.638 | -0.391 | -0.292 | -0.418 | 0.25 | 0.6 | 0.494 | 0.00113 | 0.0703
AATTACGGGTCAACGAGGTTATAGCACGCGTATA | 7.35 | 6.12 | 3.47 | 4.88 | 1.02 | 6 | 6.93 | 6.19 | 2.81 | 5.1
TCAGACAGGTGAAGGAAACTCAGGTACGCAGTCG | 0.911 | 1.04 | 0.00488 | 0.561 | 0.0545 | 1.05 | 0.717 | 2.37 | 4.29 | 3.32
GCGACTGGGCCAAAGCAGGTTACCATAAGGTTGG | -0.0779 | -0.533 | -0.738 | -0.554 | -1.58 | 0.468 | 0.648 | 0.456 | -0.481 | 0.0774
CGAAGTAGGTCAGAACAGGACAGTGAAGGATGAT | 1.72 | 1.2 | -0.0962 | 0.449 | 0.019 | 3.32 | 5.69 | 4.81 | 2.22 | 4.14
CAGCCTAGGTCAGGGCCAGTAAAGGAGGAACGTT | 1.69 | 0.93 | -0.563 | 0.471 | -1.1 | 2.26 | 0.751 | 0.991 | -0.53 | 0.142
ATCGAGAGGTCGAAGGTGAGTATACCCACCCGAA | 3.03 | 2.43 | -0.396 | 1.74 | -0.284 | 4.07 | 3.99 | 3.99 | 1.81 | 3.84
